The sample as a whole holds a higher share of hits than the screen did.
PD-1 reverse act = activators reversing PD-1 mediated T-cell inhibition; primary human CD4 T cells, PD-L1 beads, CellTiter-Glo 96 h; activation, % (test concentration not listed); 29,000 tested, under 10 active; call rule not given here
NOMO-1 viab = STK33 inhibitor candidate reducing NOMO-1 cell viability | NOMO-1 AML viability, CellTiter-Glo luminescence, 72 h | inhibition, % (concentration not given with the values) | 37,000 tested, 7.5% active | AID 2330; in the data active = inhibition above about 80%; inconclusive = no clear call, values can overlap the other calls
STK33 inh = human STK33 kinase inhibition; ADP-Glo luminescence, MBP substrate; 27,000 tested, 0.44% active; inhibition, % at 12.5 µM; AID 2322; in the data active = inhibition above about 20%; inconclusive = no clear call, values can overlap the other calls
Target sequence (Q9BYT3 whole entry, looked up): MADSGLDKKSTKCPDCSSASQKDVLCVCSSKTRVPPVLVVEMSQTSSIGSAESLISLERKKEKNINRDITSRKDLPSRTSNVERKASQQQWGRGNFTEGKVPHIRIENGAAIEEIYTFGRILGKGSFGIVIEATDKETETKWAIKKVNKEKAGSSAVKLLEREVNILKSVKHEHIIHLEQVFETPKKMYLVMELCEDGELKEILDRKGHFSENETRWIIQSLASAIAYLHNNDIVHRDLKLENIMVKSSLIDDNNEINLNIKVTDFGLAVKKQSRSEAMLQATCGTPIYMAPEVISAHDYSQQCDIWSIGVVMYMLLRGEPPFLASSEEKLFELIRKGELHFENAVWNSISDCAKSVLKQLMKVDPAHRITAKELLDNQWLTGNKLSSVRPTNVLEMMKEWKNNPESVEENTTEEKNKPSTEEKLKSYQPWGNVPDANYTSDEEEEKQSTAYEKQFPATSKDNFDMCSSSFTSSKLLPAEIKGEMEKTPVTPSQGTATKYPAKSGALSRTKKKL
Hits are given with their value; – = inactive; ? = inconclusive; · = not tested or not shown.

SMILES	PD-1 reverse act	NOMO-1 viab	STK33 inh
O=c1cc(-c2ccccc2)nc2nc(NCc3cccc([N+](=O)[O-])c3)[nH]n12	–	–	–
COC(=O)COc1cccc(NC(=O)c2ccccc2Cl)c1	·	118.6	–
c1ccc(C(c2ccccc2)N2CCC2)cc1	–	–	·
COc1ccc(S(=O)(=O)Nc2ccc3c(c2)C(=O)N([C@@H](C)CO)C[C@H](C)[C@H](CN(C)Cc2ccc(Oc4ccccc4)cc2)O3)cc1	·	123	–
C[C@@H]1CN([C@H](C)CO)C(=O)c2cccc(NC(=O)Nc3ccc4c(c3)OCO4)c2O[C@@H]1CN(C)Cc1ccc2c(c1)OCO2	·	–	·
C[C@H](CO)N1C[C@H](C)[C@H](CN(C)C(=O)Nc2ccc(F)cc2)Oc2ccc(NC(=O)Nc3ccc(C(F)(F)F)cc3)cc2C1=O	–	112	·
CC1(C)C=Cc2c(c(CCO)c3occ(-c4ccc(O)c(O)c4)c(=O)c3c2O)O1	–	–	–
O=C(O[C@H]1[C@H](Oc2ccccc2COC(=O)C2(O)C=CCCC2=O)O[C@H](CO)[C@@H](O)[C@@H]1O)c1ccccc1 (stereo not given in full)	–	121	–
COc1cccc(NC(=O)Cn2cnc3c2c(=O)n(C)c(=O)n3C)c1	–	–	–
CN(CCCc1nc2ccccc2[nH]1)S(=O)(=O)c1ccc(Cl)cc1	·	–	–
COC(=O)CN1C(=O)CN(c2nc(C)cc(C)n2)C1=O	–	–	–
C[C@@H]1CCCCO[C@H](CN(C)Cc2ccc3c(c2)OCO3)[C@@H](C)CN([C@H](C)CO)C(=O)c2cc(NS(=O)(=O)c3ccc(Cl)cc3)ccc2O1	–	87	–
CC(C)c1ccc(NC(=O)CSc2nnc(-c3ccc(Br)cc3)n2C)cc1	–	–	–
CSC1=NC2(CCCCC2)NC2=C1CCCC2	–	–	·
C[C@@H]1CN([C@H](C)CO)C(=O)Cc2cc(NC(=O)Nc3ccccc3)ccc2O[C@@H]1CN(C)Cc1ccc(C(=O)Nc2ccccc2N)cc1	–	107.8	·
COc1ccc(OC)c(S(=O)(=O)c2ccc(Br)cc2)c1	–	–	·
C[C@H](CO)N1C[C@H](C)[C@H](CN(C)Cc2ccc(C(=O)Nc3ccccc3N)cc2)Oc2ccc(NC(=O)Nc3ccc4c(c3)OCO4)cc2CC1=O	–	127	·
Cc1cc2nc(SCc3ccccc3C#N)[nH]c2cc1C	–	–	–
Cc1noc(C)c1S(=O)(=O)Nc1ccc2c(c1)C(=O)N([C@H](C)CO)C[C@H](C)[C@H](CN(C)C(=O)Nc1ccc(C(F)(F)F)cc1)OCCCC[C@@H](C)O2	–	?	–
C[C@H]1OC(=O)c2c(O)ccc(O)c2[C@H]1O	·	·	–
C[C@H]1CN([C@@H](C)CO)C(=O)Cc2cc(NS(=O)(=O)c3ccc(Cl)cc3)ccc2O[C@@H]1CN(C)Cc1ccccc1	–	106.8	–
Cc1ccc(S(=O)(=O)Nc2ccc3c(c2)CC(=O)N([C@H](C)CO)C[C@H](C)[C@H](CN(C)Cc2ccc(-c4ccccc4)cc2)O3)cc1	·	84	–
CC(=O)Oc1ccc2c(=O)c(Oc3ccc(Cl)cc3)c(C)oc2c1	–	–	·
CN[C@H]1CC[C@@H](c2ccc(Cl)c(Cl)c2)c2ccccc21	·	107	–
Cc1ccc(S(=O)(=O)Nc2ccc3c(c2)CC(=O)N([C@@H](C)CO)C[C@H](C)[C@@H](CN(C)Cc2ccc(C(=O)Nc4ccccc4N)cc2)O3)cc1	–	–	·
SMILES	PD-1 reverse act	NOMO-1 viab	STK33 inh
O=C(COc1cccc(NC(=O)c2ccccc2[N+](=O)[O-])c1)c1ccc(F)cc1	–	–	–
COc1cc(C(C)/C=C(/C)CC(=O)O)oc(=O)c1C (stereo not given)	–	–	–
C[C@H](CO)N1C[C@H](C)[C@H](CN(C)Cc2ccc(C(=O)Nc3ccccc3N)cc2)Oc2ccc(NC(=O)CCC(F)(F)F)cc2CC1=O	–	141	·
C[C@@H]1CN([C@@H](C)CO)C(=O)Cc2cc(NC(=O)Nc3ccc4c(c3)OCO4)ccc2O[C@@H]1CN(C)Cc1ccc(Cl)c(Cl)c1	–	–	–
OC(c1cc(C(F)(F)F)nc2c(C(F)(F)F)cccc12)C1CCCCN1 (stereo not given)	–	129	–
O=C(Oc1ccc(C=Nc2ccc(F)cc2)cc1)c1ccco1	–	–	·
COc1ccc(/C=C/C(=O)c2c(OC)cc(OC)c(CC=C(C)C)c2OC)cc1	–	–	–
C[C@H]1CN([C@@H](C)CO)C(=O)Cc2cc(NC(=O)Cc3ccccc3)ccc2O[C@H]1CN(C)Cc1ccc(Cl)c(Cl)c1	–	?	–
N#Cc1c(C(F)(F)F)cc(-c2ccccc2)nc1SCC(=O)Nc1ccccc1C(F)(F)F	·	–	–
Cc1ccc(S(=O)(=O)N(C)C[C@H]2Oc3ccc(NC(=O)CCC(F)(F)F)cc3CC(=O)N([C@@H](C)CO)C[C@H]2C)cc1	–	–	–
C[C@@H]1CN([C@@H](C)CO)C(=O)c2cccc(NC(=O)C3CCCCC3)c2O[C@H]1CN(C)Cc1ccc(-c2ccccc2)cc1	–	81.4	·
C[C@@H]1CN([C@H](C)CO)C(=O)c2cc(NS(=O)(=O)c3ccc(Cl)cc3)ccc2O[C@H]1CN(C)Cc1ccc(Oc2ccccc2)cc1	–	–	·
Cc1ccc(N(CC(=O)Nc2c(C)cc(C)cc2C)S(C)(=O)=O)cc1	–	–	–
Cc1nnsc1C(=O)NC(=O)Nc1cc(Cl)cc(Cl)c1	–	–	·
O=C(CCCN1C(=O)c2ccccc2C1=O)Nc1cc(Cl)cc(Cl)c1	–	–	–
C#Cc1cccc(Nc2ncnc3cc(OC)c(OC)cc23)c1	–	96	23
Cc1cccc(NC(=O)CCCC(=O)O)c1C	·	·	–
C[C@H](CO)N1C[C@H](C)[C@H](CN(C)Cc2ccncc2)Oc2ccc(NC(=O)Nc3ccccc3)cc2C1=O	–	97	–
C[C@@H]1CCCCO[C@@H](CN(C)Cc2ccc(C(=O)Nc3ccccc3N)cc2)[C@@H](C)CN([C@H](C)CO)C(=O)c2cc(NC(=O)c3ccncc3)ccc2O1	–	–	·
CCOC(=O)CC1=Nn2c(nnc2-c2cccs2)SC1	–	–	–
Cc1ccc(OCCCCSc2nc(C)cc(=O)[nH]2)c(C)c1	–	–	–
CCOC(=O)CNC(=O)c1cc(-c2ccccn2)nc2c(C)c(Cl)ccc12	·	97	–
Cc1nn(C(C)(C)C)c(OC(=O)c2cccc(Br)c2)c1S(=O)(=O)c1ccccc1	–	119.2	–
O=[n+]1c(CO)c(CO)n([O-])c2ccccc21	–	–	·
COc1ccc(C)cc1S(=O)(=O)N(C)CC(=O)Nc1cccc(C(F)(F)F)c1	·	–	–
C[C@H]1CN([C@@H](C)CO)C(=O)Cc2cc(NS(=O)(=O)c3cccs3)ccc2O[C@H]1CN(C)Cc1ccc(-c2ccccc2)cc1	–	115	–
C[C@H](CO)N1C[C@H](C)[C@@H](CN(C)C(=O)Nc2ccccc2)Oc2c(NC(=O)Nc3ccc(C(F)(F)F)cc3)cccc2C1=O	–	–	·

Screening data as filed in PubChem BioAssay.
